# Measured values from PubChem BioAssay (NCI).
# About 83,000 compounds went through this panel and 20% of them were active in at least one assay; those are over-represented in the sample as a whole.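 Cell lines were cultured in 96-well plates, exposed to a single compound concentration, and assessed for percent growth 48 hours later.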 Active and inactive are the calls of the source. The calls were made as follows: active = growth percent below 10; inactive = the rest.
# System: SK-OV-3 ovarian
# Assay: NCI-60 one-dose screen, 48 h (100 = growth as untreated, 0 = no growth, -100 = all killed)
# Settings: 10 µM unless noted
row,SMILES,growth
1,CC(C)(C)c1cc(C=O)cc(C(C)(C)C)c1O,110% (inactive)
2,COc1ccc(OC)c(CCn2cncc2-c2c[nH]c3ccccc23)c1,72.9% (inactive)
3,COCCCN1CC(O)=C(c2nc(-c3ccc(C)cc3)cs2)C1=N,120% (inactive)
4,O=C(CCN1CCCC1)Nc1ccc2c(Nc3ccc(Br)cc3)c3ccccc3nc2c1,57.5% (inactive)
5,O=C(Cn1c[n+](CC(=O)c2ccc(-c3ccccc3)cc2)c2ccccc21)Nc1cccc2cccnc12,50.5% (inactive)
6,CCN1Cc2nc3sc(C)c(C)c3c(=O)n2C=C1C,115% (inactive)
7,Cc1ccc(-n2c3c(c(-c4ccccc4)c2-c2ccccc2)C2=NCCN2C=N3)cc1,94.7% (inactive)
8,CCCCC[n+]1ccc(SCC(=O)N(C)c2ccc(Oc3ccccc3)cc2)c2ccccc21,101% (inactive)
9,COc1cc(OC)cc(C(=O)C[n+]2cccc3cc[nH]c32)c1,104% (inactive)
10,CCOC(=O)[C@@H]1CCCN(S(=O)(=O)c2ccc(S(=O)(=O)N(CC)CC)c(F)c2)C1,82.4% (inactive)
11,Cn1ccc2c1CC1CN(Cc3ccco3)C(=O)C1C2C(=O)O (stereo not drawn),109% (inactive)
12,O=C(NO)c1ccc(-n2nc(-c3ccccc3)c3ccccc32)cc1,58.7% (inactive)
13,COc1ccc(CC(C)=C(c2ccc(OCCN3CCCCCC3)cc2)c2ccc(OCCN3CCCCCC3)cc2)cc1,-90.1% (active)
14,Nc1n[nH]c2cccc(C#Cc3cccc(C(=O)Nc4cccc(C(F)(F)F)c4)c3)c12,59.6% (inactive)
15,Cc1ccc(C(=O)/C(=C/c2ccc([N+](=O)[O-])cc2)SCc2ccc(Cl)cc2)cc1,101% (inactive)
16,O=C(O)c1ccc2c(c1)C(=O)N(Cc1ccccc1)C2=O,106% (inactive)
17,O=C1Nc2cc(-c3cccc(O)c3)ccc2/C1=C/c1ccc[nH]1,3.46% (active)
18,O=Cc1ccc(-c2cn3ccnc3c(-c3ccc4ncn(Cc5ccccc5)c4c3)n2)cc1,94.9% (inactive)
19,CCc1ccc(CNc2ccc(N3CCOCC3)c(C(=O)O)c2)cc1,103% (inactive)

row,SMILES,growth
1,O=C(CCN1CCCC1)c1ccc([N+](=O)[O-])cc1,101% (inactive)
2,CNCCOc1nc2c3cnccc3cc(-c3cc(OC)c(OC)c(OC)c3)c2c2ccncc12,-33.9% (active)
3,Nc1c(S(=O)(=O)O)cc2c3c(cccc13)C(=O)OC2=O,110% (inactive)
4,Oc1ccc(C(c2ccc(O)cc2)c2ccc(Br)cn2)cc1,65.4% (inactive)
5,CCCCOc1ccc(/C=N/Nc2cc(C)nc3ccc(Br)cc23)cc1,91.5% (inactive)
6,CC1(C)NCCC[C@]2(C)[C@H]3CC(=O)[C@H]4[C@@H]5C[C@](C)(CO)CC[C@]5(C)CC[C@@]4(C)[C@]3(C)CC[C@@H]12,110% (inactive)
7,N#Cc1cc(-c2nc3ccccc3s2)c(=O)n(NS(=O)(=O)c2ccccc2)c1N,90.3% (inactive)
8,O=S(=O)(NCCNc1nccc(-c2c(-c3cccc(O)c3)nc3occn23)n1)c1cccc(F)c1,91.8% (inactive)
9,c1ccc2c(-c3c[nH]c4ccccc34)c3c(cc2c1)[nH]c1ccccc13,84.5% (inactive)
10,O=C(/C=C(/C=C/c1csc2ccccc12)OB(F)F)/C=C/c1csc2ccccc12,100% (inactive)
11,Cc1ccc(-c2csc(NC(=O)CSc3nc(-c4ccccc4)cc(=O)[nH]3)n2)cc1,92.4% (inactive)
12,CCCC/C=N/NC(=S)NCc1ccccc1,88.9% (inactive)
13,COc1ccc2nc(-c3ccc(-c4noc(-c5cc(OC)c(OC)c(OC)c5)n4)cc3)[nH]c2c1,116% (inactive)
14,Fc1ccc(-c2cn3c(nc4ccccc43)c(-c3ccccc3)n2)cc1,105% (inactive)
15,CCNC(=O)Oc1ccc(/C(=C(\C)c2ccccc2)c2ccc(OCCN3CCCCC3)cc2)cc1,53.6% (inactive)
16,CCCCOc1ccc(/C(C)=N/Nc2cc(C)nc3ccc(Br)cc23)cc1,89.4% (inactive)
17,N#Cc1cccc(-c2ccc3c(c2)NC(=O)/C3=C\c2ccc[nH]2)c1,24.1% (inactive)
18,O=C(NNc1nc2c(F)cccc2n2cccc12)c1cnccn1,28.4% (inactive)
19,CN(C)CCC(=O)c1ccc([N+](=O)[O-])cc1,99.5% (inactive)
